Test [1] deals with Tyrosine-protein kinase Lck (Homo sapiens) (UniProt P06239). The note with it: at 10 µM.
Test [2] shares this target. The note with it: at 1 µM.
Test [3] shares this target. To be noted: at 10 µM. This is another data set of the same source.
Test [4] addresses Tyrosine-protein kinase Lyn (Homo sapiens) (UniProt P07948). To be noted: at 1 µM.
For test [5] the target is unchanged. The note with it: at 10 µM.
Test [6] concerns the target Mitogen-activated protein kinase 3 (Homo sapiens) (UniProt P27361). The note with it: at 1 µM.
Test [7] has the same target. The note with it: at 10 µM.
Test [8] addresses Mitogen-activated protein kinase 1 (Homo sapiens) (UniProt P28482). The note with it: at 1 µM.
Test [9] has the same target. To be noted: at 10 µM.
Test [10] has as its target MAP kinase-activated protein kinase 2 (Homo sapiens) (UniProt P49137). The note with it: at 1 µM.

Data on 40 molecules can be found in ChEMBL document CHEMBL2218924, “A broad activity screen in support of a chemogenomic map for kinase signalling research and drug discovery” (Biochem J, 2013).

Chain of Mitogen-activated protein kinase 3 (Homo sapiens) (P27361 whole entry): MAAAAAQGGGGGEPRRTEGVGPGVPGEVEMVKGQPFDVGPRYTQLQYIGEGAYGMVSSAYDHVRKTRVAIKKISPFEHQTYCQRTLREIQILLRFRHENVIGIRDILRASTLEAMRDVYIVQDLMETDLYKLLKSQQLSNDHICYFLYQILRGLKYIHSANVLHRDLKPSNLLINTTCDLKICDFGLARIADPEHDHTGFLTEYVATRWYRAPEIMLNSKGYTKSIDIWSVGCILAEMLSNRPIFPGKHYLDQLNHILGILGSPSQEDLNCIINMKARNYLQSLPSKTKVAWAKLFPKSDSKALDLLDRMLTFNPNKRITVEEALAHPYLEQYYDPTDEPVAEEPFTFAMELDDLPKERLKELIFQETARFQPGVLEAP
Chain of Mitogen-activated protein kinase 1 (Homo sapiens) (P28482 whole entry): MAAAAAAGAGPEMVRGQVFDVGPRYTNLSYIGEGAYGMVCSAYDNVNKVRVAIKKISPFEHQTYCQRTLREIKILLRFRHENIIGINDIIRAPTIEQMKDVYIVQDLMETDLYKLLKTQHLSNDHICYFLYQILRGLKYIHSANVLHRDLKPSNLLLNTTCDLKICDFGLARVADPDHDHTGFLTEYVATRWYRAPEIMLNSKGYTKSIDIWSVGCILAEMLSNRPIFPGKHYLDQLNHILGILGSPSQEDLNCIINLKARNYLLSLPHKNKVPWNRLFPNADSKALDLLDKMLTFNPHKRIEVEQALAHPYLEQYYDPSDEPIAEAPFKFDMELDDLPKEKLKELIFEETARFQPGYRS
Chain of Tyrosine-protein kinase Lck (Homo sapiens) (P06239 2-509 limits assumed): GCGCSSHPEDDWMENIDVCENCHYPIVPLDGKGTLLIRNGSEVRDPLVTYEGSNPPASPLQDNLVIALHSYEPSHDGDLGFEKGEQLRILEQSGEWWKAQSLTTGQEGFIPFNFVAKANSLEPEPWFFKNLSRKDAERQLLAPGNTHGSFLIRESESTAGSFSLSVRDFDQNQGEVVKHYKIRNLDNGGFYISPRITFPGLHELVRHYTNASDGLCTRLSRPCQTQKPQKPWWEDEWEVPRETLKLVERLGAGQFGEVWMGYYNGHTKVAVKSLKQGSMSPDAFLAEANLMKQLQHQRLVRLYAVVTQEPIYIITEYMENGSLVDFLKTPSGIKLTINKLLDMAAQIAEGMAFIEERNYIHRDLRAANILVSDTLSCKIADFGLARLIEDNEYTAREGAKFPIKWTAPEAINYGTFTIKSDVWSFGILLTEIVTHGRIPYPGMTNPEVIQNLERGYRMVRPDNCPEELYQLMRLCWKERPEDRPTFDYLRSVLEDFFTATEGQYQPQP
Chain of Tyrosine-protein kinase Lyn (Homo sapiens) (P07948 2-512 limits assumed): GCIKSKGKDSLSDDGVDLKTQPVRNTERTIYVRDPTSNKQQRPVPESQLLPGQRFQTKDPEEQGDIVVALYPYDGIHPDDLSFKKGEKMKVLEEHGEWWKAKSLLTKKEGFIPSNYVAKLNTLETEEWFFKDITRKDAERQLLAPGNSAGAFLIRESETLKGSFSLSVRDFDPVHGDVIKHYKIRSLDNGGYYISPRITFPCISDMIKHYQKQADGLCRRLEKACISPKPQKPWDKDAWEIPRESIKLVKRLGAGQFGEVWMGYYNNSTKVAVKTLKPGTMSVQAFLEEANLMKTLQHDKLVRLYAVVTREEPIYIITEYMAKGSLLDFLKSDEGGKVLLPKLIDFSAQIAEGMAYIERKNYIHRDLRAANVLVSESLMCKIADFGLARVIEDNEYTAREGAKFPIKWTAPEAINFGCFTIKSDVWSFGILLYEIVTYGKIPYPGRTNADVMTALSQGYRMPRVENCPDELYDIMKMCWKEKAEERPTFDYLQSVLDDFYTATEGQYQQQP
Chain of MAP kinase-activated protein kinase 2 (Homo sapiens) (P49137 whole entry, looked up): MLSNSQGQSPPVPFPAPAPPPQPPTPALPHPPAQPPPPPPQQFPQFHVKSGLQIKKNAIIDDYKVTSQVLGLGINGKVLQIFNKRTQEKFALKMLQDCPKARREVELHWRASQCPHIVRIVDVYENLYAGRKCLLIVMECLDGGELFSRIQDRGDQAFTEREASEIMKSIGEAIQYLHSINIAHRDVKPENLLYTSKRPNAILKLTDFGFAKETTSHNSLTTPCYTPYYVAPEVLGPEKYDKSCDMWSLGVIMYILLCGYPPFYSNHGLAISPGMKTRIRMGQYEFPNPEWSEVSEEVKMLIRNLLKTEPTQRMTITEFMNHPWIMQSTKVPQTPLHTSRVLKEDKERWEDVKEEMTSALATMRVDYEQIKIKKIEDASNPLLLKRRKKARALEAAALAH

In the case of `COc1cc2nccc(Oc3ccc(NC(=S)NC(=O)c4ccccc4C)cc3)c2cc1OC`, the residual activity was -1% in [1]; 0% in test [2]; 0% in [3]; 0% in test [4]; 0% in test [5]; 83% in test [6]. In addition, the residual activity turned out to be 82% in [7], 93% in [8], 87% in test [9] and 73% in [10].
Take `O=C1NC(=O)C(c2cn(CCCn3ccnc3)c3ccccc23)=C1Nc1ccccc1`: the residual activity amounted to 65% in [1]; 66% in test [3]; 39% in [5]; 70% in test [7]; 104% in [8]; 110% in test [9]. Also, in [10], the residual activity is 100%.
Regarding `O=C1Nc2ccc(Cl)cc2/C1=C/c1cc(Cl)c(O)c(Cl)c1`, the residual activity in test [1] is 53%; in test [2], 74%; in test [3], 51%; in [4], 81%; in [5] it was 23%; in test [6], 76%. Besides, the residual activity in [7] was 70%; in [10], 67%.
Consider `CCCCc1c(-c2ccc(OC)cc2)[nH]c2nccnc12`, for which the residual activity in test [1] worked out at 63%; in test [2], 63%; in [3], 82%; in [4], 37%; in test [5] it was 11%; in [8], 117%. The residual activity was 105% in test [9] and 89% in test [10].
As for `O=C1C(Cl)=C(N2C(=O)CCC2=O)C(=O)c2ccccc21`, the residual activity in test [1] amounted to 99%; in [3], 93%; in test [4], 87%; in test [5], 84%; in [6] it was 102%; in test [7] it was 91%. The residual activity in [10] was determined as 69%.
Take `COc1ccc(COc2ccc(Cc3cnc(N)nc3N)cc2OC)cc1`: the residual activity in test [1] was found to be 77%; in test [6] it was 100%; in [7], 76%.
With `CC(C)(C)n1nc(Cc2cccc3ccccc23)c2c(N)ncnc21`, the residual activity in [1] was 6%; in test [2] it was 44%; in test [3], 12%; in test [4], 10%; in test [5] it was 1%; in test [6] it was 78%. The residual activity in test [7] came out at 51%; in test [8] it was 81%; in [9], 41%.
Consider `O=c1cc(N2CCOCC2)oc2c(-c3ccccc3)cccc12`, for which the residual activity in [5] stood at 74%; in [6], 78%; in test [7], 73%.
On to `COc1ccc(Cl)cc1NC(=O)Nc1cc(C)nc2ccccc12`, for which the values for the residual activity in test [4], in [5] and in test [10] were 89%, 87% and 80%, respectively.
Take `NC(=O)c1cccc(-c2cc(Nc3ccc(OC(F)(F)F)cc3)ncn2)c1`: the residual activity came to 92% in test [2], 91% in test [3], 97% in test [4] and 82% in test [5].
For the molecule `NC(=O)Nc1sc(-c2ccc(F)cc2)cc1C(N)=O`, the residual activity in [4] came out at 16%; in test [5], 1%; in [6], 80%; in [8], 108%; in [9] it was 67%; in test [10], 92%.
For `Fc1ccc(-c2nc3n(c2-c2ccncc2)CCS3)cc1`, the residual activity in test [3] turned out to be 75%; in test [4], 98%; in test [5], 74%; in test [6], 138%; in test [7] it was 92%.
In the case of `Nc1nccc(-c2c(-c3ccc(F)cc3)ncn2C2CCNCC2)n1`, the residual activity in test [4] is 50%; in test [5] it was 6%; in [7], 35%.
Consider `Nc1ncnc2c1cnn2-c1ccccc1`, for which the residual activity in test [4] was determined as 95%; in [5], 82%; in test [6], 82%; in test [7], 80%; in test [9], 95%; in [10] it was 92%.
With `N#C/C(=C1/Nc2ccccc2S1)c1ccnc(NCCc2cccnc2)n1`, the residual activity in test [5] worked out at 15%.
In the case of `O=C1Cc2c([nH]c3ccc([N+](=O)[O-])cc23)-c2ccccc2N1`, the residual activity in test [2] was determined as 76%; in [3], 45%; in [4], 6%; in test [5] it was 5%; in test [8] it was 109%; in [10] it was 69%.
As to `CN([C@@H](Cc1ccc(OS(=O)(=O)c2cccc3cnccc23)cc1)C(=O)N1CCN(c2ccccc2)CC1)S(=O)(=O)c1cccc2cnccc12`, the residual activity in test [2] turned out to be 113%; in test [4] it was 78%; in test [5], 59%.
For the molecule `O=S(=O)(c1cccc2cnccc12)N1CCCNCC1`, the residual activity in [4] is 83%; in test [9], 80%.
With `O=c1c(-c2ccc(F)cc2)c(-c2ccncc2)[nH]n1-c1ccc(Cl)cc1`, the residual activity in test [4] worked out at 75%; in [5], 38%; in test [7], 66%; in test [8], 122%.
As for `O=C(Nc1ccc(Cl)cc1)c1ccccc1NCc1ccncc1`, the residual activity in [4] was determined as 30%; in test [5], 2%; in test [6], 77%; in [7] it was 80%.
Regarding `COc1cc2c(cc1OC)-c1n[nH]c(Nc3cccc(F)c3)c1C2`, the residual activity in test [4] was determined as 6%; in [5] it was 6%; in test [7], 76%; in test [8], 103%; in [9] it was 103%; in test [10], 75%.
Turning to `CCN1/C(=C/C(C)=O)Sc2ccc(OC)cc21`, the residual activity in test [4] was found to be 49%; in test [5], 37%.
As to `CC(C)N(CCC(=O)c1ccc2ccccc2c1)Cc1ccccc1`, the residual activity in test [1] came out at 77%; in test [6], 85%; in [7] it was 76%.
Consider `Cc1cc(C)c(/C=C2\C(=O)Nc3ccccc32)[nH]1`, for which the residual activity in test [4] stood at 46%; in test [5], 8%; in [8], 98%; in test [9] it was 101%; in test [10] it was 100%.
As for `NC(=O)c1ccc(-c2nc(-c3ccc4c(c3)OCCO4)c(-c3ccccn3)[nH]2)cc1`, the residual activity in test [4] worked out at 83%; in test [6], 96%.
In the case of `O=S(=O)(NCCNC/C=C/c1ccc(Br)cc1)c1cccc2cnccc12`, the residual activity is 49% in test [5] and 70% in test [7].
Consider `Cn1sc(=O)n(Cc2ccccc2)c1=O`, for which the residual activity in test [4] was 82%; in [5], 92%; in test [6] it was 83%; in [7] it was 92%; in test [8] it was 95%; in test [9], 92%. In addition, the residual activity in test [10] came out at 72%.
For the molecule `Nc1n[nH]c2nc3ccccc3nc12`, the residual activity stood at 75% in test [4], 67% in [5] and 123% in test [8].
As to `CCOC(=O)c1c(C)[nH]c(/C=C2\C(=O)Nc3ccccc32)c1C`, the residual activity in test [4] came to 50%; in test [5] it was 26%; in test [6], 81%; in [7], 91%; in test [8], 100%; in test [9] it was 96%.
As for `Cn1c2ccccc2c2c3c(c4c5ccccc5n(CCC#N)c4c21)CNC3=O`, the residual activity in [4] stood at 21%; in test [5], 9%; in test [6], 52%; in test [8], 48%; in [9] it was 44%.
Regarding `N#C/C(=C\c1ccc(O)c(O)c1)C(=O)NCc1ccccc1`, the residual activity in test [5] is 70%; in test [6], 77%; in [7] it was 65%; in test [10], 85%.
On to `CC(C)[C@H](CO)Nc1nc(Nc2cc(N)cc(Cl)c2)c2ncn(C(C)C)c2n1`, for which the residual activity is 9% in test [4]; -1% in [5]; 91% in test [6]; 82% in test [7]; 66% in [9]; 89% in test [10].
`N#Cc1c(NC(=O)c2cccc3ccccc23)sc2c1CCCC2`: the residual activity in [4] was determined as 90%; in test [5], 62%; in test [9], 92%.
As for `O=C(Nc1nc2ccccc2n1CCN1CCOCC1)c1cccc([N+](=O)[O-])c1`, in test [5], the residual activity turned out to be 87%.
As to `Oc1cccc(-c2nc(N3CCOCC3)c3oc4ncccc4c3n2)c1`, the residual activity came out at 99% in [4]; 57% in [5]; 83% in [6]; 87% in test [7]; 122% in test [8]; 119% in [9]. The residual activity in [10] came to 81%.
Regarding `CN(C)S(=O)(=O)c1ccc2c(c1)/C(=C/c1cc3c([nH]1)CCCC3)C(=O)N2`, the residual activity in [4] is 3%; in [5], 0%; in test [7], 88%; in test [10], 81%.
Consider `CCOc1nc(NC(=O)Cc2cc(OC)ccc2OC)cc(N)c1C#N`, for which the results for the residual activity in test [4] and in test [5] were 69% and 59%, respectively.
The like results for `O=C1Cc2c([nH]c3ccc(Br)cc23)-c2ccccc2N1` were, in that order, 10% and 1%.
With `CC(C)(C)c1nc2c3ccc(F)cc3c3c(=O)[nH]ccc3c2[nH]1`, the residual activity was determined as 65% in [4]; 20% in test [5]; 47% in [6]; 64% in test [7]; 79% in test [10].
Turning to `O=C1NC(=O)C(c2cn(CCCO)c3ncccc23)=C1c1cnccn1`, the values for the residual activity in test [4], in [5] and in test [10] were 78%, 70% and 93%, respectively.
